High-throughput results from PubChem BioAssay.
A selection: hits, their analogues and other compounds. The true share with any hit is near 18%.
TDP1 inh: qHTS Assay for Inhibitors of Tyrosyl-DNA Phosphodiesterase (TDP1). Tyrosyl-DNA phosphodiesterase 1 (Homo sapiens), Q9NUW8. recombinant TDP1, AlphaScreen DNA substrate cleavage. Potency, µM (doses to about 130 µM), most hits filed as inhibitors. 350,000 tested, 0.28% active; also: nearly all actives have a fitted effect of over 40% in size
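Signal: AlphaScreen proximity between streptavidin donor and anti-FITC acceptor beads on intact substrate. Reaction: Tdp1 1 nM, substrate 15 nM final, 5 min RT after 15 min compound preincubation.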
TDP1 cell CPT: qHTS for Inhibitors of human tyrosyl-DNA phosphodiesterase 1 (TDP1): qHTS in cells in presence of CPT. Potency, µM (titrated, usually from 46.2 µM), most hits filed as inhibitors. chicken DT40 Tdp1-/-;hTDP1 cells + 20 nM CPT, ATP luminescence, 48 h. 420,000 tested, 12% active; also: nearly all actives have a fitted effect of over 55% in size
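Chicken DT40 Tdp1-/- cells complemented with human TDP1, 400 cells/well, exposed to compounds plus 20 nM camptothecin for at least 48 h at 37 C; viability read as ATP content by CellTiter-Glo luminescence.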
VDR inh: Inhibitors of the vitamin D receptor (VDR): qHTS; Potency, µM, usual class: inhibitors; 400,000 tested, 0.93% active; Vitamin D3 receptor (Homo sapiens), P11473; VDR-SRC2-3 peptide fluorescence polarization, 2 h
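Two reagent solutions held at 4 deg C in the dark were dispensed, compounds pinned at 23 nl, and the mixture incubated 2 h at room temperature. Read-out: fluorescence polarization of VDR–SRC2-3 peptide binding.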
TDP1 cell noCPT: qHTS for Inhibitors of human tyrosyl-DNA phosphodiesterase 1 (TDP1): qHTS in cells in absence of CPT. Potency, µM (highest dose often 46.2 µM), actives largely listed as inhibitors. 420,000 tested, 15% active. DT40 Tdp1-/- hTDP1 cells, no CPT, ATP luminescence, 48 h; also: nearly all actives have a fitted effect of over 55% in size
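Cells were dispensed at 400 per well, compounds added by pin tool, plates incubated ≥48 hr at 37 °C, then CellTiter-Glo added for 30 min at room temperature before luminescence reading. Line: DT40 Tdp1-/- complemented with hTDP1; camptothecin omitted.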
GCN5L2 inh: qHTS Assay for Inhibitors of GCN5L2; Potency, µM (titrated, usually from 58.9 µM), most hits filed as inhibitors; GCN5L2 HAT assay, ThioGlo1 CoA-SH fluorescence; 390,000 tested, 0.21% active; AID 504327, 2011
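Compounds, pin-transferred from DMSO stocks, meet 20nM GCN5L2 for 15 min before the reaction begins with H3(1-25) peptide (75uM) and acetyl-CoA (70uM). Thiol-reactive ThioGlo1 reports CoA release over 20 min at room temperature.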
PLK1 PBD block: qHTS for Inhibitors of PLK1-PDB (polo-like kinase 1 - polo-box domain): Primary Screen. Serine/threonine-protein kinase PLK1 (Homo sapiens), P53350. Plk1 PBD binding of FITC phosphopeptide, fluorescence polarization. Potency, µM, actives largely listed as inhibitors. 360,000 tested, 2.8% active. AID 720504, 2013; also: series mostly up to about 57 µM; nearly all actives have a fitted effect of over 65% in size
Target sequence (P53350 whole entry, looked up, the tested form may be a part): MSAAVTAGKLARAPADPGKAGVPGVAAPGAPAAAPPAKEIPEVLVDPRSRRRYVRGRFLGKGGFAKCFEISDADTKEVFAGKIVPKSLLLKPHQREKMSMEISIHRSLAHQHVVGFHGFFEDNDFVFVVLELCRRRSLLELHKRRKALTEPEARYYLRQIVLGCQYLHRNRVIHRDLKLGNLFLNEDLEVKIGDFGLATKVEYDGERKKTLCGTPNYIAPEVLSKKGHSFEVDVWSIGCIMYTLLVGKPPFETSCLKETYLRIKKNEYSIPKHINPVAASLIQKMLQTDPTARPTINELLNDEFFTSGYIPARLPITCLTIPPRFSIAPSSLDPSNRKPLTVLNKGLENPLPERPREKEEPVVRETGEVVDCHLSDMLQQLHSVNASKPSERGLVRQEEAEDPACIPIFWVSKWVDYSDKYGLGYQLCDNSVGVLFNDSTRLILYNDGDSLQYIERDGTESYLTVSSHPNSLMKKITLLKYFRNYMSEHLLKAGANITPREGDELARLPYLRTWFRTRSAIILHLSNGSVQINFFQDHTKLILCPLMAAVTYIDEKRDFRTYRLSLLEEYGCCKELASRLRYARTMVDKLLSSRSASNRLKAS
Large screens that a line does not name were inactive. Calls follow the shape of the dose curve; as a rule, active = well fitted curve in the direction sought with a large enough effect; inconclusive = small, poorly fitted or top-dose-only effect, or another doubt; inactive = no such curve, though single readings can be large; an effect the other way counts as inactive or inconclusive.

Cc1oc(-c2ccc(C(=O)NCc3ccccc3)cc2)nc1CS(=O)(=O)c1ccccc1	TDP1 cell noCPT inconclusive (no result: PLK1 PBD block)
C=CCC[C@H](CCCCC)OC(=O)/C=C/[C@@H](O)[C@H](O)C[C@H](O)CC=C	TDP1 cell CPT inconclusive, TDP1 cell noCPT inconclusive (no result: TDP1 inh, VDR inh, GCN5L2 inh)
CO[C@H]1CC[C@@]2(C)[C@@H](CC[C@@H]3[C@@H]2CC[C@@]2(C)[C@H]3C[C@H](C(=O)N[C@@H](CCCN=C(N)N)C(=O)NCC(=O)N[C@@H](CC(=O)O)C(N)=O)O[C@]23CCCO3)C1	none
CC1(C)CC(=O)C2=C(C1)OC(N)=C(C#N)C2C#Cc1ccccc1 (configuration not stated)	TDP1 cell CPT 5.2µM, VDR inh 45µM, TDP1 cell noCPT 4.6µM, PLK1 PBD block 11µM
c1ccc(Cc2nnc3sc(-c4cccnc4)nn23)cc1	TDP1 cell CPT inconclusive, PLK1 PBD block 29.9µM
COC(=O)[C@H](CC(C)C)NCc1cccc(CN[C@@H](CC(C)C)C(=O)OC)c1	TDP1 cell CPT inconclusive (no result: TDP1 inh)
Nc1ccc(NC(=O)c2ccccc2)c2c1C(=O)c1ccccc1C2=O	TDP1 cell CPT 13µM, TDP1 cell noCPT 16.4µM
O=C(N/N=C/c1ccc(OCCCF)cc1)c1cc(OCC(F)(F)F)ccc1OCC(F)(F)F	GCN5L2 inh 0.89µM
CCNCc1ccccc1OCc1ccccc1	PLK1 PBD block inconclusive
CCOC(=O)c1c(NC(=O)C(C)Sc2cn(CCNC(=O)c3ccccc3OC)c3ccccc23)sc2c1CCC2 (configuration not stated)	TDP1 cell CPT 18µM, TDP1 cell noCPT 5.2µM (no result: PLK1 PBD block)
C=C1C(=O)C2=CC1CCC(=O)C1(C)CCC(OC(C)=O)C(C)(C)C1CC2O (configuration not stated)	TDP1 cell CPT 2.1µM, VDR inh inconclusive, TDP1 cell noCPT 2.1µM (no result: TDP1 inh, GCN5L2 inh)
Cc1oc2cc3oc(=O)c(CCC(=O)NCCC(=O)O)c(C)c3cc2c1C	none (no result: TDP1 inh)
CC1C(=O)N(Cc2ccc(F)cc2)c2ccccc2N1C(=O)c1c(F)cccc1F (configuration not stated)	TDP1 cell CPT 16µM, TDP1 cell noCPT inconclusive (no result: TDP1 inh)
CCC(=O)/C=C1/Sc2ccc(OC)cc2N1CC	TDP1 cell CPT 10.3µM, TDP1 cell noCPT inconclusive, PLK1 PBD block inconclusive
COc1ccc(-c2csc(NC(=O)C3CSC4(C)CCC(=O)N34)n2)c(OC)c1 (configuration not stated)	TDP1 cell CPT inconclusive, TDP1 cell noCPT 23µM
Cc1nn(C)c(C)c1CNC(=O)c1cc2n(n1)C(C(F)(F)F)CC(c1cccs1)N2 (configuration not stated)	TDP1 cell CPT 10µM, TDP1 cell noCPT 5.8µM
CC1(C(=O)Nc2ccc3c(c2)OCO3)CCN1C(=O)C1CCCCC1 (configuration not stated)	none (no result: TDP1 inh, VDR inh, GCN5L2 inh)
CC(C)OC(=O)c1cc(C(=O)OC(C)C)cc([N+](=O)[O-])c1	none (no result: TDP1 inh, VDR inh, GCN5L2 inh, PLK1 PBD block)
Cc1ccc(OCc2ccc(C(=O)Nc3c(C)nn(Cc4c(F)c(F)c(F)c(F)c4F)c3C)o2)c([N+](=O)[O-])c1	TDP1 cell CPT 13µM, TDP1 cell noCPT 18µM
Cc1cc(C)cc(NC(=O)c2oc3ccccc3c2COc2ccccc2)c1	TDP1 cell CPT inconclusive, TDP1 cell noCPT 20.6µM
O=C(Nc1ccccc1N1CCCC1)C1CCN(C(=O)c2ccc(Cl)cc2)CC1	TDP1 cell CPT inconclusive, TDP1 cell noCPT inconclusive
C[C@H](CO)N1C[C@H](C)[C@@H](CN(C)C(=O)Nc2ccccc2)Oc2cc(Br)ccc2S1(=O)=O	TDP1 cell noCPT inconclusive (no result: TDP1 inh, VDR inh, GCN5L2 inh)
Cc1ccc(C)c(CSc2ccc3nnc(CCNS(=O)(=O)c4ccccc4)n3n2)c1	TDP1 cell CPT inconclusive, TDP1 cell noCPT inconclusive (no result: PLK1 PBD block)
Cc1ccc(CN2CCOc3ccc(CN4CCC(O)(c5cccnc5)CC4)cc3C2)cc1C	TDP1 cell noCPT 18µM (no result: TDP1 inh, VDR inh, GCN5L2 inh, PLK1 PBD block)
CSc1ccccc1NC(=O)c1ccccc1	none
O=C(CNc1ccccc1)Nc1cccc2ccccc12	none
Cc1cc(C)c(S(=O)(=O)c2ccccc2C)c(OCCN(C)C)n1	none (no result: TDP1 inh)
CC1CCC(NC(=O)c2ccc(CSc3nc4ccncc4n3Cc3ccc(F)cc3)cc2)CC1 (configuration not stated)	TDP1 cell CPT inconclusive, TDP1 cell noCPT 7.3µM (no result: PLK1 PBD block)
CCC(=O)NC(c1cccc([N+](=O)[O-])c1)c1c(OC(C)=O)ccc2ccccc12 (configuration not stated)	TDP1 cell CPT inconclusive, TDP1 cell noCPT inconclusive
c1ccc(CNc2ncnc3c2cnn3-c2ccccc2)cc1	TDP1 cell CPT 5.8µM, TDP1 cell noCPT 4.6µM
N#Cc1c(-c2ccccc2)cc(-c2ccccc2)nc1SCC(=O)NCC(=O)O	VDR inh inconclusive, PLK1 PBD block 23.8µM
O=c1c2ccccc2nc2ccc(NCc3ccco3)nn12	TDP1 inh 50µM, TDP1 cell CPT inconclusive, TDP1 cell noCPT inconclusive
CSc1ccc(C2NC(=O)c3ccccc3N2)cc1 (configuration not stated)	TDP1 cell CPT 10µM, TDP1 cell noCPT 16µM (no result: TDP1 inh, GCN5L2 inh)
COc1ccccc1CN1CCC(CNS(=O)(=O)c2cc(-c3onc(C)c3C)ccc2OC)CC1	TDP1 cell CPT 21µM, TDP1 cell noCPT 21µM
CC(C)c1c(C(=O)N/N=C/c2ccc(C(F)(F)F)cc2)nnn1-c1nonc1N	TDP1 cell CPT 15µM, TDP1 cell noCPT 13µM, PLK1 PBD block inconclusive
CCOc1ccc(C(=O)NC(=S)Nc2cccc(S(=O)(=O)NC3=NCCC3)c2)cc1	TDP1 cell CPT 0.82µM, TDP1 cell noCPT 0.82µM
Cc1cc(C)c(C)c(OC(=O)c2sc(Cl)nc2C)c1	TDP1 cell CPT 7.31µM, VDR inh inconclusive, TDP1 cell noCPT 8.2µM
O=c1[nH]nc(SCc2ccccc2)c(=O)[nH]1	none
Cc1ccc(NC(=S)NCC(C)C)cc1	none
C=CCn1c(SCC(=O)Nc2nnc(C)s2)nnc1-c1cccnc1	PLK1 PBD block 21µM
CN(Cc1ccccc1)C(=O)c1csc([C@@H]2C[C@H](O)[C@@H](CO)O2)n1	none (no result: TDP1 inh, VDR inh, GCN5L2 inh)
